# Reference: PubChem BioAssay (EPA / NIEHS)
# Several values for one entry are separate records, joined by “and”; a condition that tells them apart may be missing. Equal entries are not always repeated. A structure can be active in one record and inactive in another. Activity calls are given as the source filed them. How the source made its calls: active means hit-call score of the fitted dose curve at least 0.9, where 1 is the maximum; inactive means score below 0.9.
# Legend:
# [1] = ATG_ISRE_CIS: Attagene CIS-FACTORIAL HepG2 Assay for human Interferon Regulatory Factor 1 (IRF1) binding to an Interferon-Stimulated Response Element (ISRE) (AID 2282948); conditions: HepG2 ISRE cis-reporter (Attagene), mRNA transcription readout; actives raise or lower the signal
# In short: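 Quantitation relies on labelled RT-PCR fragments separated by capillary electrophoresis. Human HepG2 cells bearing cis-promoter reporter constructs were treated 24 h; DMSO served as baseline for bidirectional fitting.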
# [2] = ATG_M_32_CIS: Attagene CIS-FACTORIAL HepG2 Assay for M32 Transcription Factor (Internal Marker) (AID 2282949); conditions: HepG2 Attagene cis-factorial M32 reporter, mRNA; actives raise or lower the signal;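 further: background control marker of the multiplexed CIS panel rather than a real target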
# In short: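 Fluorescent capillary electrophoresis peaks of HpaI-digested, FAM-labelled RT-PCR reporter products give the signal. Source: transiently transfected human liver HepG2 cells, 24 h after chemical dosing; bidirectional fitting against DMSO.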
# [3] = ATG_M_06_CIS: Attagene CIS-FACTORIAL HepG2 Assay for M06 Transcription Factor (Internal Marker) (AID 2282950); conditions: HepG2 Attagene CIS-FACTORIAL M06 internal marker reporter; actives raise or lower the signal
# In short: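 One of many multiplexed endpoints: HepG2 reporter mRNA after 24 h dosing, detected by RT-PCR and capillary electrophoresis fluorescence; gain or loss of signal analysed against DMSO.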
# [4] = target: Hypoxia-inducible factor 1-alpha (Homo sapiens) (UniProt Q16665); assay: ATG_HIF1a_CIS: Attagene CIS-FACTORIAL HepG2 Assay for human Hypoxia Inducible Factor 1 (HIF1A) (AID 2282951); conditions: HepG2 Attagene cis-factorial HIF1a reporter transcription; actives raise or lower the signal
# In short: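 Dosed 24 h, transfected HepG2 cells yielded total RNA whose reporter transcripts were RT-PCR-amplified and sized by capillary electrophoresis using fluorescent labelling; DMSO defined baseline, with gain and loss of signal both fitted.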
# [5] = target: Hepatocyte nuclear factor 6 (Homo sapiens) (UniProt Q9UBC0); assay: ATG_HNF6_CIS: Attagene CIS-FACTORIAL HepG2 Assay for human Hepatocyte Nuclear Factor 6 (HNF6) (AID 2282952); conditions: HepG2 Attagene cis-factorial HNF6 reporter transcription; actives raise or lower the signal
# In short: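 HepG2 cells transiently transfected with cis-element-driven multiplexed reporter units measuring endogenous transcription factor activity. After 24 h exposure, reporter mRNA quantified by RT-PCR, FAM-labelled fragments and capillary electrophoresis; bidirectional fitting versus DMSO.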
# [6] = target: Heat shock factor protein 1 (Homo sapiens) (UniProt Q00613); assay: ATG_HSE_CIS: Attagene CIS-FACTORIAL HepG2 Assay for human Heat Shock Transcription Factor 1 (HSE) (AID 2282953); conditions: HepG2 HSE cis-reporter, Attagene RNA transcription; actives raise or lower the signal
# In short: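 Using HepG2 with transfected cis-driven reporter constructs, compound effects on endogenous factor activity are scored as reporter mRNA change at 24 h. Detection: RT-PCR, HpaI digestion, capillary electrophoresis; bidirectional fitting to DMSO.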
# [7] = ATG_MRE_CIS: Attagene CIS-FACTORIAL HepG2 Assay for human Metal Responsive Element (MRE) (AID 2282954); conditions: HepG2 MRE cis-reporter transcription, Attagene multiplex; actives raise or lower the signal
# In short: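 Transient MRTU transfection of HepG2 (FuGene 6); 24 h dosing; total RNA → oligo(dT) RT, PCR, 6-FAM primer extension, HpaI cut, CE. Bidirectional fit vs DMSO.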
# [8] = ATG_PBREM_CIS: Attagene CIS-FACTORIAL HepG2 Assay for human Phenobarbital-responsive Enhancer Module (PBREM) (AID 2282955); conditions: HepG2 PBREM cis-reporter, Attagene multiplexed transcription; actives raise or lower the signal
# In short: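 Transfected liver-derived HepG2 cells exposed 24 h; PBREM reporter transcript quantified via RT-PCR and capillary electrophoresis, with activity in either direction referenced to DMSO.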
# [9] = target: Paired box protein Pax-6 (Homo sapiens) (UniProt P26367); assay: ATG_Pax6_CIS: Attagene CIS-FACTORIAL HepG2 Assay for human Paired Box 6 (PAX6) (AID 2282956); conditions: HepG2 CIS-FACTORIAL PAX6 reporter transcription, RNA readout; actives raise or lower the signal
# In short: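 After twenty-four hours of chemical exposure, transfected HepG2 cells are harvested for RNA. Cis-promoter reporter transcripts are amplified, fluorescently labelled and sized by capillary electrophoresis, with gain and loss of signal scored against DMSO.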
# [10] = ATG_PXRE_CIS: Attagene CIS-FACTORIAL HepG2 Assay for human Pregnane X Receptor Element (PXRE) (AID 2282957); conditions: HepG2 Attagene CIS-FACTORIAL PXRE reporter, mRNA; actives raise or lower the signal
# In short: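 HepG2 cells transiently transfected with cis-element-driven multiplexed reporter units; after 24 h chemical exposure, reporter mRNA measured by RT-PCR, 6-FAM labelling, HpaI digestion and capillary electrophoresis. Bidirectional fitting relative to DMSO.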
# [11] = ATG_PPRE_CIS: Attagene CIS-FACTORIAL HepG2 Assay for human Peroxisome Proliferator-activated Response Element (PPRE) (AID 2282958); conditions: HepG2 PPRE cis-element reporter, Attagene transcription factor profiling; actives raise or lower the signal
# In short: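 Measured endpoint: PPRE-controlled reporter mRNA, detected by RT-PCR and capillary electrophoresis fluorescence, from transiently transfected HepG2 cells 24 h after dosing. Curves fitted in both directions using DMSO baseline.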
# [12] = ATG_RORE_CIS: Attagene CIS-FACTORIAL HepG2 Assay for human RAR-related Orphan Receptor Element (RORE) (AID 2282959); conditions: HepG2 Attagene cis-factorial RORE reporter, mRNA; actives raise or lower the signal
# In short: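 Transiently transfected HepG2 reporter cells were treated 24 h. Reporter transcripts were detected by RT-PCR and capillary electrophoresis, with bidirectional fitting against DMSO.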
# [13] = ATG_Sox_CIS: Attagene CIS-FACTORIAL HepG2 Assay for human SRY-box transcription factor (SOX) (AID 2282960); conditions: HepG2 Attagene cis-factorial SOX reporter, mRNA; actives raise or lower the signal
# In short: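 Gain- or loss-of-signal endpoint, fitted bidirectionally with DMSO as negative control. Based on reporter mRNA from transfected HepG2 cells harvested 24 h post-treatment and quantified via RT-PCR and capillary electrophoresis.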
# [14] = target: Transcription factor Sp1 (Homo sapiens) (UniProt P08047); assay: ATG_Sp1_CIS: Attagene CIS-FACTORIAL HepG2 Assay for human Specificity Protein 1 (Sp1) (AID 2282961); conditions: HepG2 Sp1 cis-reporter transcription, actives raise or lower the signal
# In short: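 Endpoint reflects endogenous Sp1 transcriptional activity, not an exogenous fusion protein: HepG2 cells with transfected cis-regulated reporters, 24 h dosing, RT-PCR/capillary electrophoresis mRNA read-out, DMSO-normalised bidirectional fit.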
# [15] = ATG_SREBP_CIS: Attagene CIS-FACTORIAL HepG2 Assay for human Sterol Regulatory Element Binding (SREBP) (AID 2282962); conditions: HepG2 Attagene cis-factorial SREBP reporter, mRNA; actives raise or lower the signal
# In short: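 Twenty-four hours after chemical dosing of transfected HepG2 cultures, reporter RNA was converted to cDNA, amplified, end-labelled with 6-FAM and resolved by capillary electrophoresis. Responses were fitted relative to DMSO.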
# [16] = target: Signal transducer and activator of transcription 3 (Homo sapiens) (UniProt P40763); assay: ATG_STAT3_CIS: Attagene CIS-FACTORIAL HepG2 Assay for human Signal Transducer and Activator of Transcription 3 (STAT3) (AID 2282963); conditions: HepG2, Attagene cis-factorial STAT3 reporter transcription; actives raise or lower the signal
# In short: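 Endogenous STAT3-responsive cis-element activity was read in transiently transfected HepG2 cells after 24 h treatment. Reporter transcripts were quantified via RT-PCR and capillary electrophoresis, with DMSO as negative control and bidirectional curve fitting.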
# [17] = ATG_TA_CIS: Attagene CIS-FACTORIAL HepG2 Assay for human TA Basal Promoter (AID 2282964); conditions: HepG2 Attagene CIS-factorial TA basal promoter reporter; actives raise or lower the signal
# In short: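 Transient MRTU transfection of HepG2 preceded 24 h compound exposure. Reporter mRNA levels were then read by RT-PCR with capillary electrophoresis, and this background-control endpoint was fitted bidirectionally to DMSO.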
# [18] = ATG_TCF_b_cat_CIS: Attagene CIS-FACTORIAL HepG2 Assay for human T-Cell-Factor with beta-catenin (TCF/b-cat) (AID 2282965); conditions: HepG2 TCF/beta-catenin cis-reporter transcription, actives raise or lower the signal
# In short: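 Endogenous TCF/LEF activity read as reporter transcript level via RT-PCR and capillary electrophoresis fluorescence in transfected HepG2, 24 h exposure; gain or loss of signal fitted against DMSO controls.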
# [19] = ATG_TAL_CIS: Attagene CIS-FACTORIAL HepG2 Assay for human TAL Basal Promoter (AID 2282966); conditions: HepG2 Attagene cis-factorial TAL promoter reporter; actives raise or lower the signal;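 further: background control endpoint measuring basal TAL promoter reporter mRNA not a specific factor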
# In short: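 HepG2 cells transiently transfected with multiplexed cis-promoter reporter units, dosed 24 h. Reporter mRNA quantified by RT-PCR, 6-FAM labelling, HpaI digestion and capillary electrophoresis; TAL basal promoter serves as background control, fitted bidirectionally versus DMSO.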
# [20] = ATG_TGFb_CIS: Attagene CIS-FACTORIAL HepG2 Assay for human Transforming Growth Factor (TGF) (AID 2282967); conditions: HepG2 Attagene CIS TGFb reporter, mRNA transcription; actives raise or lower the signal
# In short: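 After a 24-hour incubation with compound, transfected HepG2 cells were lysed for RNA; reporter cDNA was amplified, fluorescently end-labeled and separated by CE. DMSO served as baseline for bidirectional fits.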
# Heat shock factor protein 1 (Homo sapiens), sequence (Q00613 whole entry, looked up): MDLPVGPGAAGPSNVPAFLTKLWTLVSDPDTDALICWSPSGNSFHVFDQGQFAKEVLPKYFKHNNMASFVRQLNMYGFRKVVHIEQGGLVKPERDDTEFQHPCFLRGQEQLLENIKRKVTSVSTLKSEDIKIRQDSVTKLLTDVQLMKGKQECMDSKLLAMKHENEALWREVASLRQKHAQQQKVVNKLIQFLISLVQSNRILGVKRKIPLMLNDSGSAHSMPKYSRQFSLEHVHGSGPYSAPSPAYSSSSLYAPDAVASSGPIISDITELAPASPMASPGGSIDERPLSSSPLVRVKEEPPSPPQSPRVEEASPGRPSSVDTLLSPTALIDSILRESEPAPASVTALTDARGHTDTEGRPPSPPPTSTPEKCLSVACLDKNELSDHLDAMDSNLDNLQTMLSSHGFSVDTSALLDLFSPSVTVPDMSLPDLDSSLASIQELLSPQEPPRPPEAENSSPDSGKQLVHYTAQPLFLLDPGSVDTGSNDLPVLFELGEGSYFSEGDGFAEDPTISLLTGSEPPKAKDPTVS
# Paired box protein Pax-6 (Homo sapiens), sequence (P26367 whole entry, looked up): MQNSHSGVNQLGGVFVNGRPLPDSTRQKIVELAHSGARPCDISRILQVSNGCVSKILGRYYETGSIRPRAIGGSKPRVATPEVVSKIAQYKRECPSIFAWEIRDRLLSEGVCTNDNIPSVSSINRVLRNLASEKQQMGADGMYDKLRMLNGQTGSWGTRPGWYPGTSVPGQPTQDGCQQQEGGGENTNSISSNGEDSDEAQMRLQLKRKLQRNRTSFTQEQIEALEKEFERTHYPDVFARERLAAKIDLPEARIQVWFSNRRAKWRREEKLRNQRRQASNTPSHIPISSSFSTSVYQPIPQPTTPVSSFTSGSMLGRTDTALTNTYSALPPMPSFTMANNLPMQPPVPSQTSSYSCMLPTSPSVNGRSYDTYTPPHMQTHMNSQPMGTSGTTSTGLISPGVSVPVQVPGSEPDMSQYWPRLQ
# Hepatocyte nuclear factor 6 (Homo sapiens), sequence (Q9UBC0 whole entry, looked up, the tested form may be a part): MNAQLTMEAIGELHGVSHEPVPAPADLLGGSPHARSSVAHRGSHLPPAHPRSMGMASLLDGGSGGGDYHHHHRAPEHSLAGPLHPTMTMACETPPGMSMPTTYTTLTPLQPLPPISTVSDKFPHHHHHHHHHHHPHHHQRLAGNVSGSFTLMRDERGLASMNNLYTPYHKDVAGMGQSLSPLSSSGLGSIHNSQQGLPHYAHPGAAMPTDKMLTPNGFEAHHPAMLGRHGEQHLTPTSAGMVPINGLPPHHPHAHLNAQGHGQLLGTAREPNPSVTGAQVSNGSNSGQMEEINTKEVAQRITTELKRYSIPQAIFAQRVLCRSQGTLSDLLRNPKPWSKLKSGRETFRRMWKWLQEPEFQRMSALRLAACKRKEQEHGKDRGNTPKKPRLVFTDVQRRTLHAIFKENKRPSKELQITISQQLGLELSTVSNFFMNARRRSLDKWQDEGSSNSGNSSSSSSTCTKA
# Transcription factor Sp1 (Homo sapiens), sequence (P08047 whole entry, looked up, the tested form may be a part): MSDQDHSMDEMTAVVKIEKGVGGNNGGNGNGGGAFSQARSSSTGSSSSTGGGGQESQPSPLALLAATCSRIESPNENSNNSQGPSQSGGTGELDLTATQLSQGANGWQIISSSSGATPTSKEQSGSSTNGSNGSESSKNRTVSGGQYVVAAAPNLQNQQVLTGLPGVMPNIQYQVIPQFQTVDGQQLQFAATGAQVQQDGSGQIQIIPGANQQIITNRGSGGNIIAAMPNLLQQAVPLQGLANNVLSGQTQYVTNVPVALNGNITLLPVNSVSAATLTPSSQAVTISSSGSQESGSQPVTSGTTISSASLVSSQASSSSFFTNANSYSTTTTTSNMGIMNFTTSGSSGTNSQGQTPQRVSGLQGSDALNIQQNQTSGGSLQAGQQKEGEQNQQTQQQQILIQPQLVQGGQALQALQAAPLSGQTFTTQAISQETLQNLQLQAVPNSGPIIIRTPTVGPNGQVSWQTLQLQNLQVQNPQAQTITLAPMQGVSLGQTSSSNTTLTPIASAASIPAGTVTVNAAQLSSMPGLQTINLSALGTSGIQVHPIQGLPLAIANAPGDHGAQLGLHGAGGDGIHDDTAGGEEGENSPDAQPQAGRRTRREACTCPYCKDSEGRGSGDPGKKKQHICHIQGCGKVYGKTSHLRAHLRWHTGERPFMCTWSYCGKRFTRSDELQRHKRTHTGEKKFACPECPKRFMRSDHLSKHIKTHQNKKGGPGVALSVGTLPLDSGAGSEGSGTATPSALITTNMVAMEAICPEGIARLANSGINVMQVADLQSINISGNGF
# Signal transducer and activator of transcription 3 (Homo sapiens), sequence (P40763 whole entry, looked up): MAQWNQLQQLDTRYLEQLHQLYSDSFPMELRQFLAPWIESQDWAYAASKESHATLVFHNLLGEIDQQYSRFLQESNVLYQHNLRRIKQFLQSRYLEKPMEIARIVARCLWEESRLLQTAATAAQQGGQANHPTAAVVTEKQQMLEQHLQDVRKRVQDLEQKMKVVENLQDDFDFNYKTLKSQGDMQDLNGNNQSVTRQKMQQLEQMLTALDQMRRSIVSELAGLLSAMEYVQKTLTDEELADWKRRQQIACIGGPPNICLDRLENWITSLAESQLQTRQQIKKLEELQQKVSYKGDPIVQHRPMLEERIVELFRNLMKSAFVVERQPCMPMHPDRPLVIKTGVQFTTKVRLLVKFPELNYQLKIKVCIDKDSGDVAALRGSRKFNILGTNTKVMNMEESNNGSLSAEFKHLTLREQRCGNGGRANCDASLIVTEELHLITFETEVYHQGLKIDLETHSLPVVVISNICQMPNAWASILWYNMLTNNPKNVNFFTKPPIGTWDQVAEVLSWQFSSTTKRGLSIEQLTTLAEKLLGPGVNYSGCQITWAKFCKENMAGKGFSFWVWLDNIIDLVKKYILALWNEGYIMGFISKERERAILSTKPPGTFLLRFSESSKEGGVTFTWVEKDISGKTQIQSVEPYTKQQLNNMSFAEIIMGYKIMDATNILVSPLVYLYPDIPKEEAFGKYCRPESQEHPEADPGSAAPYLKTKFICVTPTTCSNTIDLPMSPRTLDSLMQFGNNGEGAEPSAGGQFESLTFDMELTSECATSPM
# Hypoxia-inducible factor 1-alpha (Homo sapiens), sequence (Q16665 whole entry, looked up): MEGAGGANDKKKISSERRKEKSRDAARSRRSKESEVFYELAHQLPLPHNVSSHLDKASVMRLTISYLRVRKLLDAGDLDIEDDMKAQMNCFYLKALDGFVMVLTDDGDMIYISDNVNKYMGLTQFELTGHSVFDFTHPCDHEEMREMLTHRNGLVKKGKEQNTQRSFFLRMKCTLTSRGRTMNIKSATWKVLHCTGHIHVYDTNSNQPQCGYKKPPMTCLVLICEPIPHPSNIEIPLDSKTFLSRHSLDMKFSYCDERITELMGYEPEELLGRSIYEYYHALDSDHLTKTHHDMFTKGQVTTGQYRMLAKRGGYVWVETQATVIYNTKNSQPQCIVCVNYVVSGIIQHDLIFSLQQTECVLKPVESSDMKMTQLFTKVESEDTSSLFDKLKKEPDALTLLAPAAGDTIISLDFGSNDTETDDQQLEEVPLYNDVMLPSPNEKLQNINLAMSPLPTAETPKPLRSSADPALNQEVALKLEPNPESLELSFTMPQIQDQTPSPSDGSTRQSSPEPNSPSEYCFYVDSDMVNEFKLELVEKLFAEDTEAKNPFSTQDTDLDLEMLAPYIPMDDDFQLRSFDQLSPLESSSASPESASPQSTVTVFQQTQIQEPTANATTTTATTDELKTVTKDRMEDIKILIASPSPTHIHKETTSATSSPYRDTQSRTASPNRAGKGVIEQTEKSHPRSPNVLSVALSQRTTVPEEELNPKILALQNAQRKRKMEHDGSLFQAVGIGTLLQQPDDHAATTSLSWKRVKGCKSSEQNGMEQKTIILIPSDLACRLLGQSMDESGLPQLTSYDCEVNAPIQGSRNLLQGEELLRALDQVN
smiles,measurement,setting,value
CC(C)(c1ccc(Oc2ccc(N)cc2)cc1)c1ccc(Oc2ccc(N)cc2)cc1,outcome,[1],inactive
same,outcome,[2],inactive
same,outcome,[3],inactive
same,outcome,[4],inactive
same,outcome,[5],inactive
same,outcome,[6],inactive
same,AC50,[7],2.77 µM (active)
same,outcome,[8],inactive
same,outcome,[9],inactive
same,AC50,[10],2.01 µM (active)
same,outcome,[11],inactive
same,outcome,[12],inactive
same,outcome,[13],inactive
same,outcome,[14],inactive
same,outcome,[15],inactive
same,outcome,[16],inactive
same,outcome,[17],inactive
same,outcome,[18],inactive
same,outcome,[19],inactive
same,outcome,[20],inactive
C=C(c1ccc(C(=O)O)cc1)c1cc2c(cc1C)C(C)(C)CCC2(C)C,AC50,[1],16.8 µM (active)
same,outcome,[1],inactive
same,outcome,[3],inactive
same,outcome,[4],inactive
same,outcome,[5],inactive
same,AC50,[6],16.2 µM (active) and 27.9 µM (active)
same,AC50,[7],13.8 µM (active) and 23 µM (active)
same,AC50,[8],30.3 µM (active)
same,outcome,[8],inactive
same,AC50,[9],14.9 µM (active) and 25.3 µM (active)
same,AC50,[10],0.154 µM (active)
same,outcome,[10],inactive
same,AC50,[11],9.14 nM (active) and 19.3 nM (active)
same,AC50,[12],2.2 µM (active)
same,outcome,[12],inactive
same,outcome,[13],inactive
same,AC50,[14],32.9 µM (active)
same,outcome,[14],inactive
same,outcome,[15],inactive
same,outcome,[16],inactive
same,AC50,[17],11.1 µM (active) and 29.8 µM (active)
same,AC50,[18],13.7 µM (active)
same,outcome,[18],inactive
same,AC50,[19],30.4 µM (active)
same,outcome,[19],inactive
same,outcome,[20],inactive
FC(F)(F)C(F)(F)C(F)(F)Br,outcome,[1],inactive
same,outcome,[2],inactive
same,outcome,[3],inactive
same,outcome,[4],inactive
same,outcome,[5],inactive
same,outcome,[6],inactive
same,outcome,[7],inactive
same,outcome,[8],inactive
same,outcome,[9],inactive
same,outcome,[10],inactive
same,outcome,[11],inactive
same,outcome,[12],inactive
same,outcome,[13],inactive
same,outcome,[14],inactive
same,outcome,[15],inactive
same,outcome,[16],inactive
same,outcome,[17],inactive
same,outcome,[18],inactive
same,outcome,[19],inactive
same,outcome,[20],inactive
O=C(CC(=O)C(F)(F)C(F)(F)C(F)(F)F)c1cccs1,outcome,[1],inactive
same,outcome,[2],inactive
same,outcome,[3],inactive
same,AC50,[4],12.8 µM (active) and 16.5 µM (active)
same,outcome,[5],inactive
same,AC50,[6],86.8 µM (active)
same,outcome,[6],inactive
same,AC50,[7],50 µM (active)
same,outcome,[7],inactive
same,outcome,[9],inactive
same,AC50,[10],12.9 µM (active) and 12.8 µM (active)
same,AC50,[11],8.07 µM (active) and 26.2 µM (active)
same,AC50,[12],15.6 µM (active)
same,outcome,[12],inactive
same,AC50,[14],39.6 µM (active)
same,outcome,[14],inactive
same,AC50,[15],16.2 µM (active) and 80.3 µM (active)
same,outcome,[16],inactive
same,outcome,[17],inactive
same,outcome,[18],inactive
same,AC50,[19],81 µM (active) and 34.2 µM (active)
same,outcome,[20],inactive
Clc1ccc2c(Cl)ccnc2c1,outcome,[1],inactive
same,outcome,[2],inactive
same,outcome,[3],inactive
same,outcome,[4],inactive
same,outcome,[5],inactive
same,outcome,[6],inactive
same,outcome,[7],inactive
same,outcome,[8],inactive
same,outcome,[9],inactive
same,outcome,[10],inactive
same,AC50,[11],41.2 µM (active)
same,outcome,[12],inactive
same,outcome,[13],inactive
same,outcome,[14],inactive
same,outcome,[15],inactive
same,outcome,[16],inactive
same,outcome,[17],inactive
same,outcome,[18],inactive
same,outcome,[19],inactive
same,outcome,[20],inactive
C=CC(=O)OCCC(F)(F)C(F)(F)C(F)(F)C(F)(F)C(F)(F)C(F)(F)F,outcome,[1],inactive
same,outcome,[2],inactive
same,outcome,[3],inactive
same,outcome,[4],inactive
same,outcome,[5],inactive
same,outcome,[6],inactive
same,outcome,[7],inactive
same,outcome,[8],inactive
same,outcome,[9],inactive
same,outcome,[10],inactive
same,outcome,[11],inactive
same,outcome,[12],inactive
same,outcome,[13],inactive
same,outcome,[14],inactive
same,outcome,[15],inactive
same,outcome,[16],inactive
same,outcome,[17],inactive
same,outcome,[18],inactive
same,outcome,[19],inactive
same,outcome,[20],inactive
